For assay [1], the target named is Glucocorticoid receptor (Homo sapiens) (UniProt P04150). The assay can be described thus: GR-GFP Redistribution (AID 450;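 active means compounds whose dose series gives a full or clear partial fitted curve of increased nuclear translocation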; further: potency means the concentration at half of the fitted maximal effect). The following applies: U2OS GR-GFP nuclear translocation, laser cytometry, 2 h.
In assay [2] the target is Mitogen-activated protein kinase 10 (Mus musculus) (UniProt Q61831). The assay can be described thus: JNK3 AlphaScreen Assay (AID 530; active means well fitted curve in either direction with a large enough effect, not every such curve was filed as active;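 further: kinase came from lysate of stimulated human HepG2 cells; signal reports phosphorylation of biotinylated GST-cJun 1-79 at Ser73 with 10 µM ATP; on the % scale 0 is the no-effect control and ±100 the full control effect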). The following applies: JNK3 lysate, c-Jun phosphorylation; series mostly up to 57.1 µM. The procedure, abridged:
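Activity was read by AlphaScreen after JNK3-containing HepG2 lysate (cytokine pre-activated) phosphorylated biotinylated GST-cJun with 10 uM ATP at room temperature. Phospho-Ser73 cJun antibody with Protein-A acceptor beads provided detection.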
A general note: Alpha assays give light when donor and acceptor beads are brought close together.

Assay [3] addresses 3',5'-cyclic-AMP phosphodiesterase 4B (Homo sapiens) (UniProt Q07343). The assay can be described thus: qHTS Assay for Inhibitors of PDE-IV (AID 607; active means well fitted activation curve with a large enough effect in the main read-out, with a control signal flat, not every such curve was filed as active; further: % of control where 0% means no effect). As to conditions: HEK293 ACTOne CNG channel cells, membrane potential fluorescence; series mostly up to 22.9 µM. The procedure, abridged: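 The readout is membrane depolarisation from a cAMP-sensing CNG channel, detected with a potential dye at ex 535/em 590. Cells were HEK293-derived (endogenous PDE-IV) at 1000 cells/well, titrated up to 22.9 uM final.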

Assay [4] is described as follows: qHTS Assay for Lipid Storage Modulators (AID 1519; calls by dose curve; on activity change, negative = inhibition: on the % scale 0 is the no-effect control and ±100 the full control effect). The following applies: Drosophila S3 cells, BODIPY lipid droplet/cell ratio, laser cytometry, cells loaded with oleic acid; for activity change, negative = inhibition: at 57.5 µM (top of the series). Put shortly: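 Cells seeded at 5,000 per well were treated with compounds over a concentration series and loaded with oleic acid (400 uM, as added). Lipid droplet fluorescence (488 nm excitation, 500-530 nm channel) was read by laser-scanning cytometry and normalized to 20 uM Triacsin C.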
In general terms: In qHTS, concentration-response curves come from the screen itself.

In assay [5] the target is Ubiquitin carboxyl-terminal hydrolase 1 (Homo sapiens) (UniProt O94782). The assay can be described thus: Inhibitors of USP1/UAF1: Pilot qHTS (AID 504865).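 Further: rhodamine fluorescence freed from ubiquitin-rhodamine substrate followed over time; top concentration of the series differs between compounds; on the % scale 0 is the no-effect control and ±100 the full control effect; nearly all actives have a fitted effect of over 35% in size.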 As to conditions: purified USP1/UAF1, Ub-rhodamine cleavage fluorescence; series mostly up to 114 µM. The procedure, abridged:
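USP1/UAF1 complex (1nM) preincubated with compound 15 min at room temperature, then Ub-Rho substrate (150nM final) added. Fluorescence read kinetically at 480/540 nm, 6 reads every 60 seconds. Buffer: 50mM HEPES pH 7.8, 0.5mM EDTA, 0.1 mg/ml BSA, 1mM TCEP, 0.01% Tween-20.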

Assay [6] addresses DNA dC->dU-editing enzyme APOBEC-3G (Homo sapiens) (UniProt Q9HC16). The assay can be described thus: qHTS for inhibitors of Vif-A3G interactions: Validation (AID 588379). Further: 0% is about no effect. The following applies: Vif-A3G protein interaction assay; series mostly up to 46.1 µM. Put shortly: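 Yellow fluorescence (Ex 488, Em 500-530) of Vif-coexpressing HeLa A3G-eYFP cells, scanned by Acumen cytometer, reports blocked A3G degradation. Cells plated at 700/well overnight at 37 deg C before compound addition, then a further overnight compound incubation at 37 deg C.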

The nature of assay [7]: Primary qHTS for small molecule stabilizers of the endoplasmic reticulum resident proteome: Secreted ER Calcium Modulated Protein (SERCaMP) assay (AID 1508630). Further: on the % scale 0 is the no-effect control and ±100 the full control effect. The following applies: SH-SY5Y GLuc-SERCaMP (Gaussia luciferase released on ER calcium loss) secretion, thapsigargin, luminescence; series mostly up to 38.4 µM. The procedure, abridged: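 The SH-SY5Y reporter protocol was run at 3 concentrations up to 38.3 uM (primary) or 11 concentrations (follow-up): 16 h compound, 100 nM thapsigargin for 4 h, then extracellular luciferase luminescence.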

Assay [8] addresses Glucocorticoid receptor (Homo sapiens) (UniProt P04150). The assay can be described thus: GR-EFC Redistribution (AID 451; calls by dose curve; further: potency means the concentration at half of the fitted maximal effect). As to conditions: CHO-K1 GR-EFC translocation, beta-gal luminescence, 2 h. Put shortly: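 CHO-K1 cells expressing nuclear EA and GR-ED fragments of b-gal; compounds titrated up to 46 uM final, 2 h at 37 C. GR nuclear translocation read as complemented b-gal luminescence after 1 h RT detection.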

Assay [9] can be described thus: DH5-alpha competent E. coli microbial cell viability qHTS against the NCATS CANVASS Library (AID 1347377). As to conditions: BacTiter-Glo ATP luminescence, overnight; series mostly up to 46.1 µM. Put shortly: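 Bacteria were dispensed at 0.2 OD, then compounds were pin-transferred. Plates were incubated overnight at 37C, after which BacTiter-Glo was added and luminescence measured 20 min later.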

A short description of assay [10]: qHTS assay for small molecule disruptors of mitochondrial membrane potential screened against the NCATS CANVASS Library (AID 1347389). Further: on the % scale 0 is the no-effect control and ±100 the full control effect; nearly all actives have a fitted effect of over 60% in size. The following applies: HepG2 mitochondrial membrane potential, m-MPI red/green ratio, 1.5 h; series mostly up to 46.1 µM. The procedure, abridged: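 Mitochondrial depolarization in HepG2 cells is scored as a falling aggregate-to-monomer fluorescence ratio after 1 hr compound exposure and 30 min staining with Mito-MPS dye at 37C, each compound tested as an 11-point titration.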

A short description of assay [11]: Secretion counterscreen for inhibitors of the SERCaMP assay screened against the NCATS CANVASS Library (AID 1347390).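 Further: light from luciferase secreted into medium read as a measure of general secretion; on the % scale 0 is the no-effect control and ±100 the full control effect.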 The following applies: SH-SY5Y constitutive GLuc secretion, luminescence, 20 h; series mostly up to 76.6 µM. The procedure, abridged: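 SH-SY5Y cells expressing constitutively secreted GLuc, 1000 cells/well, attached 4 h at 37C, then exposed to compounds (0.001 - 77 uM, 11-pnt series) for 20 h. Coelenterazine added; luminescence read to flag secretory-pathway interferers.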

Assay [12] is described as follows: qHTS for Inhibitors of Plasmodium falciparum (DD2) proliferation (AID 504314). Further: potency means the concentration at half of the fitted maximal effect. As to conditions: P. falciparum Dd2 in erythrocytes, SYBR Green growth, 72 h; series mostly up to 6.11 µM. Put shortly:
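SYBR Green DNA-fluorescence growth assay: infected RBCs at 0.3% parasitemia, 2.5% hematocrit, 72 h compound exposure, 37C, 5% CO2; overnight lysis with dye at RT; normalized to 0.29 uM artemisinin and vehicle.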

The nature of assay [13]: qHTS for Inhibitors of Plasmodium falciparum (GB4) proliferation (AID 504315).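 Further: 0% = DMSO vehicle and -100% = 0.29 µM artemisinin control; nearly all actives have a fitted effect of over 50% in size.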 The following applies: P. falciparum GB4 in erythrocytes, SYBR Green DNA, 72 h; series mostly up to 6.7 µM. The procedure, abridged:
(§1)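 Parasite growth measured as SYBR Green DNA fluorescence (ex 485, em 535 nm) after overnight lysis following 72 h culture at 37 °C, 0.3% parasitemia, 2.5% hematocrit. Values normalized against DMSO and 0.29 uM artemisinin controls, with plate-stack correction.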

A short description of assay [14]: qHTS for Inhibitors of Plasmodium falciparum (7G8) proliferation (AID 504316).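 Further: 0% = DMSO vehicle and -100% = 0.29 µM artemisinin full kill; nearly all actives have a fitted effect of over 65% in size.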 The following applies: P. falciparum 7G8 in erythrocytes, SYBR Green DNA, 72 h; series mostly up to 6.7 µM. The procedure, abridged:
as §1

The mark [15] stands for this setting: measured here: cell count channel max response.
Setting [16] is: measured here: lipid channel max response.

SMILES strings stand for the structures. Records with an inconclusive call do not appear. Active and inactive are the calls of the source. Unless noted, the call rests on the fitted dose curve; in most records, active means well fitted curve in the direction sought with a large enough effect; inconclusive means small, poorly fitted or top-dose-only effect, or another doubt; inactive means no such curve, though single readings can be large; an effect the other way counts as inactive or inconclusive. Where only a bound is given, the exact number is not on record here.

Chain of Glucocorticoid receptor (Homo sapiens) (P04150 whole entry, looked up, the tested form may be a part): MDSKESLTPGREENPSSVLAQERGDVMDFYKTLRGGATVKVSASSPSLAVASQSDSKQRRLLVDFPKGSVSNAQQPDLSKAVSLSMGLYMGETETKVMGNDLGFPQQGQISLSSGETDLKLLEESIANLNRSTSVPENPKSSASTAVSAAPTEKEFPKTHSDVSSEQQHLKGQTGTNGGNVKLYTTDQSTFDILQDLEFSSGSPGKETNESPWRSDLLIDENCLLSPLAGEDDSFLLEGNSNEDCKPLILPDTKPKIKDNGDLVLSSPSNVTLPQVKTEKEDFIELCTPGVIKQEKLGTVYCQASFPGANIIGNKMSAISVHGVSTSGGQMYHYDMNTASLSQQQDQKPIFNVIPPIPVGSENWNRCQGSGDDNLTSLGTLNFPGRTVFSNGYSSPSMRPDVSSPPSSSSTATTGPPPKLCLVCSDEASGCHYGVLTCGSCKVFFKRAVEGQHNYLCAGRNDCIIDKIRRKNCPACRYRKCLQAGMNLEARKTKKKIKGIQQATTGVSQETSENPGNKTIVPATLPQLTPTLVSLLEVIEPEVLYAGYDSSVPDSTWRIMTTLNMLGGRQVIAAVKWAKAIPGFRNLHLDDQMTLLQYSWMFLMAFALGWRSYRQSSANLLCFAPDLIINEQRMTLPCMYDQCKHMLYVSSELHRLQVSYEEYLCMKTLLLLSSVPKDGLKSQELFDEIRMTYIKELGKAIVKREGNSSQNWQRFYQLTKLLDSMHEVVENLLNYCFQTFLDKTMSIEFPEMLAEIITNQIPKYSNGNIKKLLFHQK
Chain of DNA dC->dU-editing enzyme APOBEC-3G (Homo sapiens) (Q9HC16 whole entry, looked up): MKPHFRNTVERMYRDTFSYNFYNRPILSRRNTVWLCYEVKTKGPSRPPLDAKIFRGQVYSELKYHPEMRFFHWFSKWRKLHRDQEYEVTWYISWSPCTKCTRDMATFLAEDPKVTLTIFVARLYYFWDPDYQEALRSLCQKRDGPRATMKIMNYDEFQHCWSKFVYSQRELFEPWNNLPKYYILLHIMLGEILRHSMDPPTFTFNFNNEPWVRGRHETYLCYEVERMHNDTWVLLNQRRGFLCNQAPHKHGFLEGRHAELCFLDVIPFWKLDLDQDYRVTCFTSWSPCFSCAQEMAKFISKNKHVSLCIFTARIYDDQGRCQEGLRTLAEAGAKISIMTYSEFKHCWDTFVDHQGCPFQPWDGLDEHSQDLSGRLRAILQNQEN
Chain of 3',5'-cyclic-AMP phosphodiesterase 4B (Homo sapiens) (Q07343 whole entry, looked up): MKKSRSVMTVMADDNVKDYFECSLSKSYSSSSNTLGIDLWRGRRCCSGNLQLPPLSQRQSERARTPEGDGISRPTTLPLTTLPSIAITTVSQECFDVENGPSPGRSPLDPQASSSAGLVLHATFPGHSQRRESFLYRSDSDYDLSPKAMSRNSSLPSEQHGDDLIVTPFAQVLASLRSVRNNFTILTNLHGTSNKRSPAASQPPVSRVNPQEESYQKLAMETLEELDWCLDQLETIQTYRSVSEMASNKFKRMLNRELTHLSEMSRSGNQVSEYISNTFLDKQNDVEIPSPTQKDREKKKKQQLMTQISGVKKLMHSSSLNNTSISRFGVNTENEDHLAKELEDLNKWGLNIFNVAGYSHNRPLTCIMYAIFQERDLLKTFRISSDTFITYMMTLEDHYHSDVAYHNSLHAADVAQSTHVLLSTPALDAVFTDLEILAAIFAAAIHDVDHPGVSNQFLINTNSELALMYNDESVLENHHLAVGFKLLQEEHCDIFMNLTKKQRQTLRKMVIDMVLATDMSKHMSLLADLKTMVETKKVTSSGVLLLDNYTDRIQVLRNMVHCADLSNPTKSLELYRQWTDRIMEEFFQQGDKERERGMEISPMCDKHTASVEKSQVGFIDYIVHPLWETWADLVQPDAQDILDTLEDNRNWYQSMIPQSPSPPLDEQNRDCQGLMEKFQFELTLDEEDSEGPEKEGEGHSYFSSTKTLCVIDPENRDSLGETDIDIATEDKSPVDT
Chain of Ubiquitin carboxyl-terminal hydrolase 1 (Homo sapiens) (O94782 whole entry, looked up): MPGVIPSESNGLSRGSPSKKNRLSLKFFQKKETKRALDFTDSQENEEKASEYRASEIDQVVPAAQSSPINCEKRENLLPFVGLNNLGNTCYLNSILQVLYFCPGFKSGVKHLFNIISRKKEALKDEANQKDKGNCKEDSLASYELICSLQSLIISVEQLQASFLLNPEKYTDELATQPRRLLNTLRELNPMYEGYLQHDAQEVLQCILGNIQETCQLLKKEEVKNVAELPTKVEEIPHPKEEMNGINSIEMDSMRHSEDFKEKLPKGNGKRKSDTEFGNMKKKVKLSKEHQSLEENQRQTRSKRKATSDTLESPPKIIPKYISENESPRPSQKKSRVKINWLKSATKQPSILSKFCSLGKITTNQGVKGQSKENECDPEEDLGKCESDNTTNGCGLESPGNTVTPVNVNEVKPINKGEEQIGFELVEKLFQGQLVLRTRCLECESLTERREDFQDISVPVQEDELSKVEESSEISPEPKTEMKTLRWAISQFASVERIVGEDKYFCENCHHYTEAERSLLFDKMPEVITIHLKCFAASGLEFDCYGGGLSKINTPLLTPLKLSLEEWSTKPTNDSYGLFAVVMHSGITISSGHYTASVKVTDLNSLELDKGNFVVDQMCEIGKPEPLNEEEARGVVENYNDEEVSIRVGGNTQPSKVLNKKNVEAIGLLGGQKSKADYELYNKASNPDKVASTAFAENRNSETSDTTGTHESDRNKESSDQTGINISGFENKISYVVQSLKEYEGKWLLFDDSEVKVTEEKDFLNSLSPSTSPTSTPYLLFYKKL

In the case of `N[C@H](C(=O)O)C1[C@H](C(=O)O)[C@H]1C(=O)O` (some centres not stated), the Potency in [1] is > 46 µM (inactive). Further, the Potency entry in assay [2], in [3], in assay [5], in [6] and in [7] was “inactive” throughout. Besides, in [4], the activity change, negative = inhibition was 1.13% (inactive). In addition, the max response in assay [4] (setting [15]) is -12.3%; in assay [4] (setting [16]) it was -12.9%.
With `COc1cc(N)c(Cl)cc1C(=O)OCCCN1CCCCC1`, the Potency in [1] and in [8] was > 46 µM (inactive) in each case. Also, the Potency result in [2], in assay [3], in assay [5], in assay [6] and in assay [7] was “inactive” throughout. For the same compound, in [4], the activity change, negative = inhibition was 2.57% (inactive). Moreover, the max response in [4] (setting [15]) was 19.2%; in [4] (setting [16]) it was 21.4%.
In the case of `N=C(N)S/C=C\C(=O)O`, the Potency in [1] and in assay [8] was > 46 µM (inactive) each time. The Potency entry in [2], in assay [6] and in [7] was “inactive” each time.
`O=Cc1ccc2n1C[C@@]1(C[C@H](O)[C@H](O)CO1)OC2`: the compound was classed as inactive in [9]. For the same compound, the Potency result in assay [10] and in assay [11] was “inactive” in each case.
As to `CCOC(=O)CN1C(=O)NC(CCc2ccccc2)C(C(=O)OC)=C1C` (configuration not stated), the Potency entry in assay [12], in assay [13] and in assay [14] was “inactive” in each case.
Take `O=C1Nc2cccc(Br)c2[C@@]12O[C@H](COc1ccccc1)CC1=CCCC12` (some centres not stated): the Potency entry in assay [12], in [13] and in [14] was “inactive” throughout.
On to `COC(=O)C1=C(C)N(Cc2ccccc2)C(=NCc2cc(OC)c(OC)c(OC)c2)NC1c1cccc(F)c1` (configuration not stated), for which the Potency in assay [12] is 1.19 µM (active).
Take `COCCN1C(=O)CC[C@@]23C1=NC(C(=O)OC)=C(C(=O)OC)[C@@H]2N(C)c1ccccc13`: the Potency result in [12], in assay [13] and in assay [14] was “inactive” throughout.
For the compound `COC(=O)N[C@@H](c1cccs1)C(C(C)=O)C(=O)OC` (some centres not stated), the Potency result in [12], in assay [13] and in assay [14] was “inactive” in each case.
For the compound `CCN1C(=O)NC(c2ccco2)C(C(C)=O)=C1C` (configuration not stated), the Potency result in assay [12], in assay [13] and in assay [14] was “inactive” each time.
Consider `COCCN1C(=O)NC(c2cccc(F)c2)C(C(=O)OC)=C1C` (configuration not stated), for which the Potency result in [12], in assay [13] and in assay [14] was “inactive” each time.
Regarding `COC(=O)N[C@H](C(C(=O)OC)=C(C)NCc1ccccc1)c1cccs1`, the Potency entry in assay [12], in assay [13] and in assay [14] was “inactive” throughout.
For `CCN1C(=NCc2ccco2)N[C@@H](CCc2ccccc2)[C@H](C(=O)OC)[C@H]1C`, the Potency result in assay [12], in [13] and in assay [14] was “inactive” throughout.

Source of the values: PubChem BioAssay (NCATS).
